TGFb SMAD3 inh – inhibitors of TGF-b signaling | HepG2 CAGA-GFP TGF-b/SMAD3 reporter, GFP fluorescence, 18 h; TGF-beta stimulated, 500 pg/mL final | Potency, µM (titrated, usually from 46.1 µM), hits mostly inhibitors | hit rate 1.2% among 410,000 | AID 588855; further: nearly all actives have a fitted effect of over 65% in size
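Read-out: total well GFP (ex488/em500-530) summed from mean per-cell fluorescence. Cells: HEPG2 CAGA-GFP, 1% FBS DMEM, 18 h at 37 degrees C with 500 pg/mL final TGF-beta. Unstimulated wells served as the full-inhibition control; stimulated DMSO wells = 0%.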
ATXN viability – reduces viability in counter-screen for ATXN expression inhibitors; hit rate 0.49% among 400,000; S2 cells (HEK-293 line with an ATXN2-luciferase reporter) viability, CellTiter-Fluor protease fluorescence, 24 h; Potency, µM (series often up to 56.7 µM), most hits filed as cytotoxic; further: nearly all actives have a fitted effect of over 40% in size
RORg inh – inhibitors of mouse ROR gamma transcriptional activity. Drosophila S2 Gal4-RORgamma UAS-luciferase reporter, 20 h. Potency, µM (top dose mostly 53.6 µM), most hits filed as inhibitors. hit rate 5.4% among 310,000. AID 2551; further: nearly all actives have a fitted effect of over 60% in size
Target sequence (P51450 whole entry, looked up, the tested form may be a part): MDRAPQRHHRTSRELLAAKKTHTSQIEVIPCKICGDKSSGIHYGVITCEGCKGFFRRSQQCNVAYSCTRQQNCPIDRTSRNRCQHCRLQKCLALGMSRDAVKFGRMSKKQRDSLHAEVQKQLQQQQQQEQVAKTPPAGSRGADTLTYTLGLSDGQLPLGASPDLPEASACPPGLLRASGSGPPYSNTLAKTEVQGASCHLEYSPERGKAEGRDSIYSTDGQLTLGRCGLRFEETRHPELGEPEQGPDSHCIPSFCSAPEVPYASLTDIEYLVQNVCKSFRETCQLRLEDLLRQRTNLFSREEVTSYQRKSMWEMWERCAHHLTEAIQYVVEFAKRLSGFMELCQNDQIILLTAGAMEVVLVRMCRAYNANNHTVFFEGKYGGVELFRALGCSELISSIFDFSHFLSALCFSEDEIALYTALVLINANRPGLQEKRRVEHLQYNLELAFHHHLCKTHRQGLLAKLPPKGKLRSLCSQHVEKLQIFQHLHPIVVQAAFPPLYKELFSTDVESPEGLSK
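Luciferase reporter read in Schneider cells carrying Gal4-RORγ (mouse) and UAS-Photinus luciferase; cells given compound 1 h before 700 uM copper sulfate induction, then incubated 20 h at ambient temperature.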
VP16 counter – Gal4-VP16 reporter inhibition counter-screen; Drosophila S2 Gal4-VP16 UAS-luciferase, luminescence, 20 h; hit rate 3.5% among 310,000; Potency, µM (series often up to 53.6 µM), most hits filed as inhibitors;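 further: Gal4-VP16 expression switched on by copper sulfate through the metallothionein promoter; nearly all actives have a fitted effect of over 50% in size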
ATXN2 expr inh – reduces ATXN2 reporter expression in HEK-293 cells. Potency, µM (highest dose often 57 µM), usual class: inhibitors. AID 1745845. HEK-293 ATXN2-luciferase reporter, luminescence, 24 h. hit rate 0.72% among 360,000; further: nearly all actives have a fitted effect of over 55% in size
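ATXN2-luciferase reporter cells (luciferase flanked by upstream and downstream ATXN2 gene portions) were treated 24 h at 37 °C with compounds at up to 57 uM. SteadyGlo luminescence gave expression; GF-AFC fluorescence gave viability.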
HepG2 tox – HepG2 cytotoxicity, counter-screen for TGF-b inhibitors. Potency, µM (highest dose often 46.1 µM), hits mostly cytotoxic. HepG2 CAGA-GFP viability, ATP luminescence, 18 h. AID 588856. hit rate 0.76% among 410,000
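CellTiter-Glo luminescence gave cytotoxicity after 18 hours at 37 degrees C. The cells were HepG2 CAGA-GFP in 1% FBS DMEM, stimulated with 500 pg/mL TGF-beta after compound addition. %Activity was normalised to no-cell wells (complete cell-killing) and DMSO (no toxicity), and curves were fitted and classified.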
Large screens that a line does not name were inactive. The list is not random: actives were taken first. Their share in the collection is about 6.3%. The call rests on the fitted dose curve; in most records, active means well fitted curve in the direction sought with a large enough effect; inconclusive means small, poorly fitted or top-dose-only effect, or another doubt; inactive means no such curve, though single readings can be large; an effect the other way counts as inactive or inconclusive.

COc1ccc(/C(C)=N/OC/C(O)=C(\C#N)c2nc3ccccc3[nH]2)cc1OC	ATXN viability inconclusive, RORg inh 10µM
COc1ccc(N2CCN(C(=O)c3cn(C)c4ccc(S(=O)(=O)N(C)C5CCCCC5)cc4c3=O)CC2)cc1	none (no result: RORg inh, VP16 counter)
COc1ccc(CC(=O)NCc2ccccn2)cc1OC	TGFb SMAD3 inh inconclusive, RORg inh 11µM
CC(C)c1ccc(/C=C2\NC(=S)N(Cc3cccnc3)C2=O)cc1	ATXN viability inconclusive, RORg inh 7.9µM
Cc1ccc(C)c(N2CCN(Cc3csc(C)c3)CC2)c1	none (no result: ATXN viability, RORg inh, VP16 counter, ATXN2 expr inh)
CCC(C(=O)Nc1cc(C)nn1-c1nc(C)cc(C)n1)c1ccccc1 (configuration not stated)	none
COc1cccc(CC(=O)Nc2nc3ccccc3[nH]2)c1	RORg inh inconclusive
Cn1cccc1/C=C(/C#N)C(N)=S	none
COc1cccc(C2C(C(C)=O)=C(O)C(=O)N2CCc2c[nH]c3ccccc23)c1 (configuration not stated)	RORg inh 112µM
CC1CCN(Cc2c(C(=O)N/N=C/c3ccccc3O)nnn2-c2nonc2N)CC1	RORg inh 10µM, VP16 counter 7.94µM, ATXN2 expr inh 3.16µM
COc1ccc(CNc2ncnc3c2nnn3C)cc1	none (no result: ATXN viability, RORg inh, VP16 counter, ATXN2 expr inh)
O=C(NCCc1ccccn1)C1CC12CCN(C(=O)c1c(F)cccc1Cl)CC2 (configuration not stated)	none (no result: TGFb SMAD3 inh, RORg inh, VP16 counter, ATXN2 expr inh, HepG2 tox)
O=C(CCC(=O)N1CCN(S(=O)(=O)c2ccccc2Cl)CC1)c1ccccc1	none (no result: RORg inh, VP16 counter)
COC(=O)C1CCN(Cc2ccc3c(c2)CN(C(=O)c2ccc4nc(C)c(C)nc4c2)CCO3)CC1	none (no result: TGFb SMAD3 inh, RORg inh, VP16 counter, ATXN2 expr inh, HepG2 tox)
CCCP(=O)(CCC)CCP(=O)(c1ccccc1)c1ccccc1	RORg inh 13µM
CCC(=O)Nc1ccc(Cl)c(NC(=S)NC(=O)c2cc3ccccc3o2)c1	ATXN viability inconclusive, RORg inh inconclusive, VP16 counter 3.55µM
C[C@@H]1CN([C@@H](C)CO)C(=O)CCCn2nncc2CO[C@@H]1CN(C)C(=O)NC1CCCCC1	none (no result: RORg inh, VP16 counter)
Cc1nc2ccc(C(=O)N/N=C/c3cc([N+](=O)[O-])ccc3O)cc2[nH]1	none
COc1ccc(CCN(Cc2nc3ccccc3c(=O)[nH]2)C(=O)C2CC2)cc1	RORg inh 3.2µM, VP16 counter 13µM
C=C[C@@H]1c2c(F)cccc2N(S(=O)(=O)c2ccc(C)cc2)[C@H](c2ccc(OC(C)=O)cc2)C1(C#N)C#N	TGFb SMAD3 inh inconclusive, ATXN viability 31.6µM, ATXN2 expr inh inconclusive (no result: RORg inh, VP16 counter)
O=C1CS/C(=C/C(=O)c2ccccc2)N1	RORg inh inconclusive
COc1ccc(C(=O)c2coc3c2C(=O)C(=O)c2ccccc2-3)cc1	TGFb SMAD3 inh inconclusive, ATXN viability inconclusive, RORg inh 11µM, VP16 counter inconclusive
Cc1cc(C)n(-c2nc(NCCO)c3c4c(sc3n2)CCCC4)n1	TGFb SMAD3 inh inconclusive, ATXN viability inconclusive, RORg inh 3.2µM, VP16 counter 4.5µM
COc1ccc(CNC(=O)CSc2nc(-c3ccc(OC)c(OC)c3)cc(C(F)(F)F)n2)cc1	none (no result: RORg inh, VP16 counter)
COc1ccc(NC(=O)C(CC(C)C)NC(=O)C2CCCCC2)cc1 (configuration not stated)	none (no result: RORg inh, VP16 counter)
CCOc1ccc(-n2cc(-c3ccccc3)c3c(=O)[nH]cnc32)cc1	none
O=C(Nc1ccc(Cl)c(C(F)(F)F)c1)C1Cc2c(-c3ccc4c(c3)OCO4)ccnc2O1 (configuration not stated)	TGFb SMAD3 inh 11µM, ATXN2 expr inh inconclusive (no result: RORg inh, VP16 counter)
CCOc1ccc(Nc2nc(N)nc(CN3CCN(c4ccccc4F)CC3)n2)cc1	RORg inh 11µM
Cc1noc(C)c1CSc1nc2ccccc2c(=O)n1-c1ccc(Cl)cc1	ATXN viability inconclusive, RORg inh 11µM
